# Data from PubChem BioAssay (Tox21).
# Records with an inconclusive call do not appear. Entries that show only a call come without a potency. More than one record can exist for a structure, and the calls need not agree. Activity calls are given as the source filed them. Unless noted, calls follow the shape of the dose curve; as a rule, active = well fitted curve in the direction sought with a large enough effect in the repeat runs; inconclusive = weak or mixed curves; inactive = no such curve, though single readings can be large; an effect the other way counts as inactive or inconclusive.
# Legend:
# [1] = qHTS assay for identifying genotoxic compounds that show differential cytotoxicity against isogenic chicken DT40 cell lines with known DNA damage response pathways - wild type cell line (AID 743012); also: nearly all actives have a fitted effect of over 60% in size; also: potency is read from the fitted curve at half-maximal effect
# How it was run: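 Wild-type DT40 cells (300/well) exposed to compounds for 40 hours at 37 C/5% CO2. Viability read by CellTiter-Glo luminescence after 30 min at room temperature.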
# [2] = qHTS assay for identifying genotoxic compounds that show differential cytotoxicity against isogenic chicken DT40 cell lines with known DNA damage response pathways - Rev3 mutant cell line (AID 743014); also: nearly all actives have a fitted effect of over 55% in size; also: potency is read from the fitted curve at half-maximal effect
# [3] = qHTS assay for identifying genotoxic compounds that show differential cytotoxicity against isogenic chicken DT40 cell lines with known DNA damage response pathways - Rad54/Ku70 mutant cell line (AID 743015); also: nearly all actives have a fitted effect of over 60% in size; also: potency is read from the fitted curve at half-maximal effect
# [4] = qHTS assay to identify small molecule antagonists of the androgen receptor (AR) signaling pathway - cell viability counter screen (AID 743033; also: nearly all actives have a fitted effect of over 45% in size)
# [5] = qHTS assay to identify small molecule antagonists of the androgen receptor (AR) signaling pathway using the MDA cell line - cell viability counter screen (AID 743041; also: nearly all actives have a fitted effect of over 45% in size)
# How it was run: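 MDA-kb2 AR-luc cells (MMTV-luciferase, AR/GR responsive) treated with compounds plus R1881 agonist for 16 h at 37C. CellTiter-Fluor added at 15.5 h; fluorescence read after 30 min in the same wells.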
# [6] = qHTS assay to identify small molecule antagonists of the thyroid receptor (TR) signaling pathway - cell viability counter screen (AID 743064); also: nearly all actives have a fitted effect of over 50% in size
# How it was run: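 In rat pituitary GH3.TRE-Luc reporter cells co-exposed to compound and 1 nM T3 for 23.5 h, cytotoxicity was assessed with CellTiter-Fluor in the same wells, read by fluorescence.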
# [7] = qHTS assay to identify small molecule antagonists of the thyroid receptor (TR) signaling pathway (AID 743065); also: series mostly up to about 70 µM; nearly all actives have a fitted effect of over 55% in size
# How it was run: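 GH3.TRE-Luc rat pituitary cells (two TREs driving luciferase) were dosed with compound, then stimulated with 1 nM T3 (final) for 23.5 h at 37 C. ONE-Glo luminescence was the read-out, with CellTiter-Fluor fluorescence as the cytotoxicity counter-screen.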
# [8] = system: thyroid hormone receptor (rat, GH3 cells); assay: qHTS assay to identify small molecule agonists of the thyroid receptor (TR) signaling pathway (AID 743066; calls by dose curve)
# [9] = biological target: Estrogen receptor (Homo sapiens) (UniProt P03372); assay: qHTS assay to identify small molecule antagonists of the estrogen receptor alpha (ER-alpha) signaling pathway (AID 743069; active = well fitted curve in the direction sought with a large enough effect in the signal ratio in the repeat runs, not every such curve was filed as active; the % refers to the signal ratio)
# How it was run: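 HEK293 ER-alpha-UAS-bla GripTite cells, held overnight in 2% charcoal-stripped FBS, 5,000 cells/well, preincubated 4 h, then compound plus 17beta-estradiol for 18 h at 37C. Beta-lactamase read by LiveBLAzer B/G FRET substrate, 2 h at room temperature.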
# [10] = qHTS assay to identify small molecule antagonists of the estrogen receptor alpha (ER-alpha) signaling pathway - cell viability counter screen (AID 743074; calls by dose curve;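 also: HEK293 cells carrying ER-alpha-UAS-bla reporter stimulated with 17beta-estradiol; nearly all actives have a fitted effect of over 45% in size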)
# [11] = biological target: Estrogen receptor (Homo sapiens) (UniProt P03372); assay: qHTS assay to identify small molecule agonists of the estrogen receptor alpha (ER-alpha) signaling pathway (AID 743075; calls by dose curve)
# [12] = biological target: Estrogen receptor (Homo sapiens) (UniProt P03372); assay: qHTS assay to identify small molecule agonists of the estrogen receptor alpha (ER-alpha) signaling pathway using the BG1 cell line (AID 743079); also: nearly all actives have a fitted effect of over 20% in size; also: potency is read from the fitted curve at half-maximal effect
# [13] = qHTS assay to identify small molecule antagonists of the estrogen receptor alpha (ER-alpha) signaling pathway using the BG1 cell line (AID 743080; calls by dose curve;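 also: BG1 cells stimulated with 17beta-estradiol alongside compound; nearly all actives have a fitted effect of over 25% in size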; also: potency is read from the fitted curve at half-maximal effect)
# How it was run: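 Endogenous full-length ER-alpha in BG1-Luc-4E2 cells drives a stably integrated 4×ERE luciferase gene; compounds were tested against 17beta-estradiol over 21.5 h, with luminescence and multiplexed viability fluorescence recorded.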
# [14] = qHTS assay to identify small molecule antagonists of the estrogen receptor alpha (ER-alpha) signaling pathway using the BG1 cell line - cell viability counter screen (AID 743081);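 also: compound given together with 17beta-estradiol as the ER stimulus; series mostly up to about 70 µM; nearly all actives have a fitted effect of over 45% in size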
# Aromatase (Homo sapiens) = Aromatase (Homo sapiens) (UniProt P11511); assay: qHTS assay to identify aromatase inhibitors (AID 743083); also: series mostly up to about 70 µM; nearly all actives have a fitted effect of over 55% in size
# [15] = qHTS assay to identify aromatase inhibitors - cell viability counter screen (AID 743084);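 also: cells stimulated with testosterone during compound exposure; nearly all actives have a fitted effect of over 55% in size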
# [16] = qHTS assay to identify small molecule antagonists of the glucocorticoid receptor (GR) signaling pathway - cell viability counter screen (AID 720693); also: nearly all actives have a fitted effect of over 55% in size
# [17] = biological target: Androgen receptor (Homo sapiens) (UniProt P10275); assay: qHTS assay to identify small molecule antagonists of the androgen receptor (AR) signaling pathway (AID 743035; active = well fitted inhibition curve with a large enough effect in the signal ratio in the repeat runs, not every such curve was filed as active; the % refers to the signal ratio)
# How it was run: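 HEK293 cells stably carrying UAS-beta-lactamase reporter, 2,000/well, given compounds plus R1881 agonist and incubated 16 h at 37C. LiveBLAzer B/G FRET substrate then added for 2 h at room temperature before fluorescence reading.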
# [18] = biological target: Androgen receptor (Homo sapiens) (UniProt P10275); assay: qHTS assay to identify small molecule agonists of the androgen receptor (AR) signaling pathway (AID 743036; active = well fitted activation curve with a large enough effect in the signal ratio in the repeat runs, with a control signal flat, not every such curve was filed as active; the % refers to the signal ratio)
# How it was run: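 Cell-based FRET reporter assay: HEK293 line with a UAS-beta-lactamase construct, compounds added in DMSO, 16 h exposure at 37C, then 2 h substrate step at room temperature and fluorescence intensity read.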
# [19] = biological target: Androgen receptor (Homo sapiens) (UniProt P10275); assay: qHTS assay to identify small molecule agonists of the androgen receptor (AR) signaling pathway using the MDA cell line (AID 743040; also: nearly all actives have a fitted effect of over 20% in size)
# How it was run: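 MDA-kb2 breast carcinoma cells carrying MMTV-luciferase (responsive to AR and GR), plated 5 h then treated 16 h with compounds at 37C, 0% CO2. Read-out was ONE-Glo luminescence after 30 min at room temperature.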
# Sequence of Estrogen receptor (Homo sapiens) (P03372 whole entry, looked up): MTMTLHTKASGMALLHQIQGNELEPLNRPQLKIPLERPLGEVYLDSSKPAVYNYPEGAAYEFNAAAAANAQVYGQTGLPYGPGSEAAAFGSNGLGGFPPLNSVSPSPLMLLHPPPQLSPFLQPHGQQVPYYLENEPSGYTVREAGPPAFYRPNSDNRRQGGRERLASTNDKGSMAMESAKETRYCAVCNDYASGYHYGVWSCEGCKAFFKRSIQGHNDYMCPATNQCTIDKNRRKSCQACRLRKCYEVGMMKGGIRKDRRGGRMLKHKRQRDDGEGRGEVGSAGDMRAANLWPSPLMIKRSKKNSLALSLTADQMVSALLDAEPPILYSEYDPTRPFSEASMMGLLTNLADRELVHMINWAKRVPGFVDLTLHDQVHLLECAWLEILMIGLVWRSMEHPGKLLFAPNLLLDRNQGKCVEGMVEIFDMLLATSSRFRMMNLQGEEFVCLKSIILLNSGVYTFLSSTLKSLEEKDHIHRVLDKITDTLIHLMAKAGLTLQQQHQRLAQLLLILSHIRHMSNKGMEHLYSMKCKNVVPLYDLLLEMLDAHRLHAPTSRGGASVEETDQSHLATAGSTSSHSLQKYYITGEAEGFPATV
# Sequence of Aromatase (Homo sapiens) (P11511 whole entry, looked up): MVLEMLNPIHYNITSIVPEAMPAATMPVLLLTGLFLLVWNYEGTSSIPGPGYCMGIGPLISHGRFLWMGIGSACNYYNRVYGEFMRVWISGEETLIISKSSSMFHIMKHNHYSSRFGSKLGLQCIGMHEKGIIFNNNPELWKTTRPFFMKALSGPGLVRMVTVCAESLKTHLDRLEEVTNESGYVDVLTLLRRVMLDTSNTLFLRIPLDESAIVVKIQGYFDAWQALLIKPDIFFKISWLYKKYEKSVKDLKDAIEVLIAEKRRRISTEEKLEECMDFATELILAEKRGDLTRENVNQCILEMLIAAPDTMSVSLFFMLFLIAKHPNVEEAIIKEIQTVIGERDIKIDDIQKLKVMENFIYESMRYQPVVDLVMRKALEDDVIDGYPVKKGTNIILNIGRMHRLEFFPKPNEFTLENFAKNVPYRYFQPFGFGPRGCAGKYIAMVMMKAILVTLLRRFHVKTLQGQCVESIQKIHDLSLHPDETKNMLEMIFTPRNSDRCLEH
# Sequence of Androgen receptor (Homo sapiens) (P10275 whole entry, looked up): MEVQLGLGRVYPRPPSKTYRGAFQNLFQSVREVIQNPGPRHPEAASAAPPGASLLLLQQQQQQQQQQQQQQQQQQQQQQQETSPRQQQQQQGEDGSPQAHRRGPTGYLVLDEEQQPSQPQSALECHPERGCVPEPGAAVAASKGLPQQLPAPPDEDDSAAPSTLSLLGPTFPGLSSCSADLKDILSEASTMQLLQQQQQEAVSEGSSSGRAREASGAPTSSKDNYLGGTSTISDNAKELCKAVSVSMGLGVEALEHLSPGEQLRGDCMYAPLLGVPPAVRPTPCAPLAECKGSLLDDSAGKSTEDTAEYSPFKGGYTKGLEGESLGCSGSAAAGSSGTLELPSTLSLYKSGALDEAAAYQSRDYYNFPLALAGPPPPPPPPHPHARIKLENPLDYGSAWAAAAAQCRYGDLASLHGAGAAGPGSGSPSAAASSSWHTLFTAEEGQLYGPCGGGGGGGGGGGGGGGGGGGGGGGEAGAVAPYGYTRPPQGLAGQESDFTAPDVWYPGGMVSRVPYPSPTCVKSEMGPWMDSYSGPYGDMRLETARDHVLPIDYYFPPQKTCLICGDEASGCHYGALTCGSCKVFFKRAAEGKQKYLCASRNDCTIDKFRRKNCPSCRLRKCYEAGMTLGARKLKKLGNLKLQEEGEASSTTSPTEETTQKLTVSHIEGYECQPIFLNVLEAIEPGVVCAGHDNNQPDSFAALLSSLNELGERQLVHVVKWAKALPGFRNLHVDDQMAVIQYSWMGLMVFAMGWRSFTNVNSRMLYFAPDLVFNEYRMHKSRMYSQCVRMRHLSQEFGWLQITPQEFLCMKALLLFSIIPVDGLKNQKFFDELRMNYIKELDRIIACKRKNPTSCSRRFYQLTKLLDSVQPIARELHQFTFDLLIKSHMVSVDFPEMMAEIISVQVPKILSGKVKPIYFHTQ
Structure (SMILES),Potency [1],Potency [2],Potency [3],outcome [4],outcome [5],Potency [6],Potency [7],Potency [8],outcome [9],Potency [10],Potency [11],Potency [12],Potency [13],outcome [14],Potency (Aromatase (Homo sapiens)),outcome [15],outcome [16],outcome [17],outcome [18],outcome [19]
C=COCCCCO,inactive,inactive,inactive,inactive,inactive,inactive,inactive,inactive,inactive,inactive,inactive,inactive,inactive,inactive,inactive,inactive,,,,
COC(=O)/C=C(\C)CCC=C(C)C,,,,inactive,inactive,inactive,inactive,inactive,inactive,inactive,inactive,inactive,inactive,inactive,inactive,,inactive,,,
COc1ccc2cc(CCC(C)=O)ccc2c1,,inactive,inactive,,,inactive,inactive,inactive,,inactive,,,,inactive,inactive,inactive,inactive,,,
CC(C)(C)NCC(O)COc1cccc2c1CCC(=O)N2 (centres undefined),,inactive,,inactive,inactive,inactive,,,,inactive,,,,inactive,inactive,,inactive,inactive,inactive,inactive
CCCCCCCCCCCCCCBr,,inactive,inactive,inactive,,inactive,inactive,inactive,inactive,inactive,inactive,inactive,inactive,inactive,inactive,inactive,inactive,,,
CCC(C)c1nccnc1OC (centres undefined),,inactive,,inactive,inactive,inactive,inactive,inactive,inactive,inactive,inactive,inactive,inactive,inactive,inactive,inactive,inactive,,,
CCCCCCC(O)CO (centres undefined),,inactive,inactive,,inactive,,inactive,,inactive,inactive,inactive,inactive,inactive,inactive,inactive,inactive,inactive,,,
Cc1cccc(N)n1,,,,,inactive,inactive,inactive,inactive,inactive,inactive,inactive,inactive,inactive,inactive,inactive,inactive,inactive,,,
OCCC(F)(F)C(F)(F)C(F)(F)C(F)(F)C(F)(F)C(F)(F)F,inactive,inactive,inactive,inactive,inactive,inactive,inactive,inactive,inactive,inactive,inactive,inactive,inactive,inactive,inactive,inactive,,,,
CC(C)(O)CCCC1=CCC(C=O)CC1 (centres undefined),,65.2 µM (active),,,inactive,inactive,,inactive,inactive,inactive,inactive,58.1 µM (active),inactive,inactive,inactive,inactive,inactive,,,
CC(C)C[P+](C)(CC(C)C)CC(C)C,inactive,inactive,inactive,inactive,inactive,inactive,inactive,inactive,inactive,inactive,inactive,inactive,inactive,inactive,inactive,inactive,,,,
C[Si](C)(C)O[Si](O)(O)O,,61.1 µM (active),,inactive,,inactive,inactive,inactive,inactive,inactive,inactive,inactive,inactive,inactive,inactive,inactive,inactive,,,
CC(O)C(CO)C(C)O (centres undefined),inactive,inactive,inactive,inactive,inactive,inactive,inactive,inactive,inactive,inactive,inactive,inactive,inactive,inactive,inactive,inactive,,inactive,inactive,inactive
Nc1cc(S(=O)(=O)O)ccc1O,inactive,inactive,inactive,,inactive,inactive,inactive,inactive,inactive,inactive,inactive,inactive,inactive,inactive,inactive,inactive,,inactive,inactive,inactive
Nc1nc(Cl)cc(Cl)n1,inactive,inactive,,,inactive,,inactive,inactive,inactive,,inactive,inactive,inactive,inactive,inactive,inactive,,,,
CC1(C)C(=O)C(C)(C)C1=O,inactive,,inactive,,inactive,,inactive,inactive,,inactive,,,,inactive,inactive,inactive,,inactive,inactive,inactive
Cc1ccc(Br)cc1,inactive,inactive,inactive,inactive,inactive,inactive,inactive,inactive,inactive,inactive,inactive,inactive,inactive,inactive,inactive,inactive,,,,
C=CC(=O)OCC[N+](C)(C)C,inactive,inactive,inactive,inactive,,inactive,inactive,inactive,inactive,,inactive,inactive,inactive,inactive,inactive,inactive,,,,
CCCCC(CC)CCC(CC(C)C)OS(=O)(=O)O (centres undefined),inactive,inactive,inactive,inactive,inactive,,,,inactive,inactive,inactive,8.41 µM (active) and inactive,inactive,inactive,inactive,inactive,,,,

Structure (SMILES),Potency [1],Potency [2],Potency [3],outcome [4],outcome [5],Potency [6],Potency [7],Potency [8],outcome [9],Potency [10],Potency [11],Potency [12],Potency [13],outcome [14],Potency (Aromatase (Homo sapiens)),outcome [15],outcome [16],outcome [17],outcome [18],outcome [19]
CC(=O)Oc1ccc(C(C)=O)cc1,inactive,inactive,inactive,,,,inactive,inactive,,,inactive,inactive,inactive,inactive,inactive,inactive,,,,
C[C@@H](CN1CC(=O)NC(=O)C1)N1CC(=O)NC(=O)C1,inactive,inactive,,inactive,inactive,inactive,inactive,inactive,inactive,inactive,inactive,inactive,inactive,inactive,inactive,inactive,,inactive,inactive,inactive
CCCCNCC,inactive,inactive,inactive,inactive,inactive,,,,inactive,inactive,inactive,inactive,inactive,inactive,inactive,inactive,,,,
CC(C)C(C)C,inactive,inactive,inactive,inactive,inactive,,inactive,inactive,,inactive,,,,inactive,inactive,inactive,,,,
CCOC(=O)CC,inactive,inactive,inactive,inactive,,,inactive,inactive,inactive,inactive,inactive,inactive,inactive,inactive,inactive,inactive,,,,
C=CC(=O)OCCOCCOCC,inactive,inactive,inactive,inactive,inactive,inactive,inactive,inactive,,inactive,,,,inactive,inactive,,,,,
CN(C)CCc1c[nH]c2ccc(CS(=O)(=O)N3CCCC3)cc12,inactive,inactive,inactive,inactive,inactive,inactive,inactive,inactive,inactive,inactive,inactive,inactive,inactive,inactive,inactive,inactive,,,,
CCCCC(CC)COC(=O)CC#N (centres undefined),inactive,inactive,inactive,inactive,inactive,inactive,,,inactive,,inactive,inactive,inactive,inactive,inactive,inactive,,,,
CCCOc1ccc(C(=O)OCCN(CC)CC)cc1N,9.44 µM (active),6.68 µM (active),13.3 µM (active),inactive,inactive,inactive,,inactive,,inactive,,,,,inactive,inactive,,,,
Cc1nnc(C(=O)NC(C)(C)c2nc(C(=O)NCc3ccc(F)cc3)c(O)c(=O)n2C)o1,inactive,inactive,inactive,inactive,inactive,inactive,inactive,inactive,,inactive,,,,inactive,,,,,,
CCOC(=O)CC(C(C)=O)C(C)=O,inactive,inactive,inactive,inactive,inactive,,inactive,inactive,inactive,inactive,inactive,inactive,inactive,inactive,inactive,inactive,,,,
CCOC(=O)COc1ccc2c(C)c(CCN(CC)CC)c(=O)oc2c1Cl,,,,inactive,,,,inactive,inactive,inactive,inactive,inactive,inactive,inactive,inactive,inactive,,,,
CC/C=C/CCCCCCCCCCOC(C)=O,inactive,43.3 µM (active),inactive,inactive,inactive,,inactive,inactive,inactive,inactive,inactive,inactive,inactive,inactive,inactive,inactive,,,,
CCCCCCC(=O)c1ccccc1,inactive,,,,inactive,,inactive,inactive,,inactive,,,,inactive,inactive,inactive,,,,
C/C=C/C(=O)CCCC,inactive,inactive,inactive,,inactive,inactive,inactive,inactive,inactive,inactive,inactive,inactive,inactive,inactive,inactive,inactive,,,,
NCC1CCC(C(=O)Oc2ccc(CCC(=O)O)cc2)CC1 (centres undefined),inactive,inactive,inactive,,inactive,inactive,inactive,inactive,inactive,inactive,inactive,,26.6 µM (active),inactive,,inactive,,,,
c1coc(Cn2cccc2)c1,inactive,inactive,inactive,inactive,inactive,,inactive,inactive,inactive,inactive,inactive,inactive,inactive,inactive,inactive,inactive,,,,
CCCCS,inactive,inactive,inactive,,inactive,inactive,inactive,inactive,inactive,inactive,inactive,inactive,inactive,inactive,inactive,inactive,,,,
CC[N+](C)(CC)CC,inactive,inactive,inactive,inactive,inactive,inactive,inactive,inactive,,inactive,,,,inactive,inactive,inactive,,,,
